Our source for the inhibition values is ChEMBL document CHEMBL1961873, “Compounds: GSK PKIS; Assays: Nanosyn kinase panel” (2012).

The structures appear in SMILES notation.

In assay [1] the target is Sphingosine kinase 1 (Homo sapiens) (UniProt Q9NYA1). The following applies: at 1 µM.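 Further: mean SPHK1 inhibition value reported from the GSK PKIS kinase panel screen.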
Assay [2] concerns the target T1, Sphingosine kinase 2 (Homo sapiens) (UniProt Q9NRA0).
T1 sequence (whole entry): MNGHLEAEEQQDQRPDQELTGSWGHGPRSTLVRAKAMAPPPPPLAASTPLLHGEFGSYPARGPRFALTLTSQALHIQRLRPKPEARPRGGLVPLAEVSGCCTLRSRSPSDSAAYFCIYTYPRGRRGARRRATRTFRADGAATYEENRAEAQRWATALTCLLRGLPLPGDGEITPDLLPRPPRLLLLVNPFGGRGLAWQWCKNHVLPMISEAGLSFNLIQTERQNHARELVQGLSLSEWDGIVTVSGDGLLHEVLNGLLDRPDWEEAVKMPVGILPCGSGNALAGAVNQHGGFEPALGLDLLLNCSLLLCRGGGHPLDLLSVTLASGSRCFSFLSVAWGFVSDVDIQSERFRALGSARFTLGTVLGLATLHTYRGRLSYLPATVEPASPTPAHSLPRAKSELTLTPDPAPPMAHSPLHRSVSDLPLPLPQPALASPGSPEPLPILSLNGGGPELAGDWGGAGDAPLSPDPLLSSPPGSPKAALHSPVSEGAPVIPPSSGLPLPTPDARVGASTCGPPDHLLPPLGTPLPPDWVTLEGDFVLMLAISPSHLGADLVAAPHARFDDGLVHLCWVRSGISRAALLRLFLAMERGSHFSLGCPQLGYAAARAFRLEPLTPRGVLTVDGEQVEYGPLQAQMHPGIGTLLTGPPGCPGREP
The settings on record: at 0.1 µM.

In assay [3] the target is T1, Sphingosine kinase 2 (Homo sapiens). The following applies: at 1 µM.
In assay [4] the target is Casein kinase II subunit alpha (Homo sapiens) (UniProt P68400). The settings on record: at 0.1 µM.
Casein kinase II subunit alpha (Homo sapiens), sequence (P68400 whole entry, looked up): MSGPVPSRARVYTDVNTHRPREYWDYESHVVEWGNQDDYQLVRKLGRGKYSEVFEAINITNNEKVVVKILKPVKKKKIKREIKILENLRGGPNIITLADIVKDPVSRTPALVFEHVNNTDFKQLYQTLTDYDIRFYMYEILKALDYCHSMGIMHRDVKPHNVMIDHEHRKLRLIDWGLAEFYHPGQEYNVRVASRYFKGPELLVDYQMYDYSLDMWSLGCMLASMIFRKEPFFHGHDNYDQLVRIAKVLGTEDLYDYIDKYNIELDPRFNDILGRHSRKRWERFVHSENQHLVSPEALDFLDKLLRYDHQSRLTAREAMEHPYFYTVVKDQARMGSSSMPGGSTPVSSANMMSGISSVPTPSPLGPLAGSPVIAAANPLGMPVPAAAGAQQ
Assay [5] shares this target. The settings on record: at 1 µM.
Assay [6] concerns the target T2, Inhibitor of nuclear factor kappa-B kinase subunit alpha (Homo sapiens) (UniProt O15111).
T2 sequence (whole entry): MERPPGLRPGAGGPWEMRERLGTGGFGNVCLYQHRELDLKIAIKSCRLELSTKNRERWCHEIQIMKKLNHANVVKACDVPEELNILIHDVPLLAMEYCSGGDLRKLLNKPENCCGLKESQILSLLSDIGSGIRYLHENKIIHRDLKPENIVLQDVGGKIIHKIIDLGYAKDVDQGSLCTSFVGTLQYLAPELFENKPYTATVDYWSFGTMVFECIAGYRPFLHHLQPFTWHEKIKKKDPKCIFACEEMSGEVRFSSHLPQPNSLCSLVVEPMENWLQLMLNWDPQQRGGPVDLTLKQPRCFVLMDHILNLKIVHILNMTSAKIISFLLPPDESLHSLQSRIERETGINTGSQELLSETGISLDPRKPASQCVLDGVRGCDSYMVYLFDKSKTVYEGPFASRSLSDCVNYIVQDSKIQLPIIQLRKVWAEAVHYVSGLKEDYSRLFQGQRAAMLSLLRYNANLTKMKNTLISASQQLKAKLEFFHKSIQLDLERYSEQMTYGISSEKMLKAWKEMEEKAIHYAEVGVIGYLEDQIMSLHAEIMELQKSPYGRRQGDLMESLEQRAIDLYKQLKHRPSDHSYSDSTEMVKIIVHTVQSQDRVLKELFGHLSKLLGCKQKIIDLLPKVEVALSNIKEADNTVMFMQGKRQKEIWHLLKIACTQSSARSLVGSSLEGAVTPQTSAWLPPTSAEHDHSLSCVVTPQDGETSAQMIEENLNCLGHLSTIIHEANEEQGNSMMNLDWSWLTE
The following applies: at 0.1 µM.

Assay [7] addresses T2, Inhibitor of nuclear factor kappa-B kinase subunit alpha (Homo sapiens). The following applies: at 1 µM.
The target in assay [8] is T3, Inhibitor of nuclear factor kappa-B kinase subunit beta (Homo sapiens) (UniProt O14920).
T3 sequence (whole entry): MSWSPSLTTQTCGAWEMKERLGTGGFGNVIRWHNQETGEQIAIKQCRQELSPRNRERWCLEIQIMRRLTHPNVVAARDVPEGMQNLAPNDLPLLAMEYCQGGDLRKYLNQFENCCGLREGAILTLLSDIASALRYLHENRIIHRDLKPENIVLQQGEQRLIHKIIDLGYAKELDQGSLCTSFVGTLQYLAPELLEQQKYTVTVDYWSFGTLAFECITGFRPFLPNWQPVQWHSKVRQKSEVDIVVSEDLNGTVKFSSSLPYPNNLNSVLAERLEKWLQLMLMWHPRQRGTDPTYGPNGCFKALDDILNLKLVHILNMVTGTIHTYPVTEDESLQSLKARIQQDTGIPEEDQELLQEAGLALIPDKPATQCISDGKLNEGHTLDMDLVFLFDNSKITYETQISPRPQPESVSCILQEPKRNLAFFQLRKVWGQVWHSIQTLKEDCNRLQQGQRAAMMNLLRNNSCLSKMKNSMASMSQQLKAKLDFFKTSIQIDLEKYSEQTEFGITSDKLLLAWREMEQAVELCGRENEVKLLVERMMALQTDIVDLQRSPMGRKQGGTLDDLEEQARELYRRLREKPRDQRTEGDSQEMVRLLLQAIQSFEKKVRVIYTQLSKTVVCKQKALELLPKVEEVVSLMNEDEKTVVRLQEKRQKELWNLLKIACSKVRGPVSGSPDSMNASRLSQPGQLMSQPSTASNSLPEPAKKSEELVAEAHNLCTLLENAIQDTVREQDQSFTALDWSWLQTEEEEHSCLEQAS
The following applies: at 0.1 µM.

The target in assay [9] is T3, Inhibitor of nuclear factor kappa-B kinase subunit beta (Homo sapiens). The settings on record: at 1 µM.
Assay [10] concerns the target T4, Inhibitor of nuclear factor kappa-B kinase subunit epsilon (Homo sapiens) (UniProt Q14164).
T4 sequence (whole entry): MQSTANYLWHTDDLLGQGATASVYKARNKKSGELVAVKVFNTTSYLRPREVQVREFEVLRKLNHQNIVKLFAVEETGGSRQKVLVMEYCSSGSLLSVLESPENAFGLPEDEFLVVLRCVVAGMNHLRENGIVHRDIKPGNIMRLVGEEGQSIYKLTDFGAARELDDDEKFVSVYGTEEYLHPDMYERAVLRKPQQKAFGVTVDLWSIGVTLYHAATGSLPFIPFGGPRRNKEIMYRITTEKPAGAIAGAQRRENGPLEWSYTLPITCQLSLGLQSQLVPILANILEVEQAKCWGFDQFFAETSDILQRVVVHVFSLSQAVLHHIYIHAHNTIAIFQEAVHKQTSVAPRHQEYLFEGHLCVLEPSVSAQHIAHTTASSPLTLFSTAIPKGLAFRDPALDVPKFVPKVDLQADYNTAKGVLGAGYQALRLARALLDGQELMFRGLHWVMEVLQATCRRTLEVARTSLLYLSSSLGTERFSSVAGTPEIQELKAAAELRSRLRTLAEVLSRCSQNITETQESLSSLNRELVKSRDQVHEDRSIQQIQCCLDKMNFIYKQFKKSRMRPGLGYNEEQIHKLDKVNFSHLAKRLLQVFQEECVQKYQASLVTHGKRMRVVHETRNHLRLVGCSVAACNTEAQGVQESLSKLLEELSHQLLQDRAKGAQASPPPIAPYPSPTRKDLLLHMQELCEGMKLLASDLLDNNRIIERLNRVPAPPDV
The settings on record: at 0.1 µM.

Assay [11] addresses T4, Inhibitor of nuclear factor kappa-B kinase subunit epsilon (Homo sapiens). The following applies: at 1 µM.
The target of assay [12] is T5, Serine/threonine-protein kinase Nek1 (Homo sapiens) (UniProt Q96PY6).
T5 sequence (whole entry): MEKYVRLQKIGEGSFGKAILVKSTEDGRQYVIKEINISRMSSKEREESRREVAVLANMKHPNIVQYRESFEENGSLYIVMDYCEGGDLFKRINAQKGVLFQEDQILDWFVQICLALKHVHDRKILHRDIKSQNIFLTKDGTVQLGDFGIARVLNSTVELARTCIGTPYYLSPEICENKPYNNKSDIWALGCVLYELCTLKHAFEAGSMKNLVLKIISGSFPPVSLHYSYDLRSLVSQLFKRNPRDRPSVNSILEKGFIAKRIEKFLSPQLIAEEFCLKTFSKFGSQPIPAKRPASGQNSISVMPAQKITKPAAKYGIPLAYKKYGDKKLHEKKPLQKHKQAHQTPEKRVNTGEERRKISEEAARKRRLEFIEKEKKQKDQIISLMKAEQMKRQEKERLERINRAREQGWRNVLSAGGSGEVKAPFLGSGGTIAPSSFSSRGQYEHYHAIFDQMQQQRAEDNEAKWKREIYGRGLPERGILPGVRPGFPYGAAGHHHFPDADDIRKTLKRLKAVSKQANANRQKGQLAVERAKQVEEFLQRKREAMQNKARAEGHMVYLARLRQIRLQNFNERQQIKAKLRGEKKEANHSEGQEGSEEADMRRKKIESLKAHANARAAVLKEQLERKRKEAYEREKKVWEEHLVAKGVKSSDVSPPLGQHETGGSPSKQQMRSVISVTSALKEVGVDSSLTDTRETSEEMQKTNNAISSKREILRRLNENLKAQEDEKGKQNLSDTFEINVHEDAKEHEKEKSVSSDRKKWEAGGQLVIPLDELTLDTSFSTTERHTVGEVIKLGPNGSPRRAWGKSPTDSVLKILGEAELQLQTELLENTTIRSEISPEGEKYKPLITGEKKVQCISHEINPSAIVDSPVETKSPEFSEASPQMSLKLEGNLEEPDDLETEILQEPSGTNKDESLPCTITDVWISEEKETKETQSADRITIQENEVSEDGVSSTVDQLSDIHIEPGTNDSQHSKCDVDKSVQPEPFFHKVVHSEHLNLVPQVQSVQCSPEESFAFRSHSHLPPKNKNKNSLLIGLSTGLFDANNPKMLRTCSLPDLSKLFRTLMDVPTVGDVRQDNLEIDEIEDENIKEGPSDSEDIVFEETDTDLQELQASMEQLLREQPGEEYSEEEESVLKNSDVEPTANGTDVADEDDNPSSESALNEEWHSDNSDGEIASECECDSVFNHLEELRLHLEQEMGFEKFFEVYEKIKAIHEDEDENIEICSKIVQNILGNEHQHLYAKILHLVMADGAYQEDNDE
The settings on record: at 0.1 µM.

Assay [13] concerns the target T5, Serine/threonine-protein kinase Nek1 (Homo sapiens). The following applies: at 1 µM.
Assay [14] deals with T6, Serine/threonine-protein kinase Nek2 (Homo sapiens) (UniProt P51955).
T6 sequence (whole entry): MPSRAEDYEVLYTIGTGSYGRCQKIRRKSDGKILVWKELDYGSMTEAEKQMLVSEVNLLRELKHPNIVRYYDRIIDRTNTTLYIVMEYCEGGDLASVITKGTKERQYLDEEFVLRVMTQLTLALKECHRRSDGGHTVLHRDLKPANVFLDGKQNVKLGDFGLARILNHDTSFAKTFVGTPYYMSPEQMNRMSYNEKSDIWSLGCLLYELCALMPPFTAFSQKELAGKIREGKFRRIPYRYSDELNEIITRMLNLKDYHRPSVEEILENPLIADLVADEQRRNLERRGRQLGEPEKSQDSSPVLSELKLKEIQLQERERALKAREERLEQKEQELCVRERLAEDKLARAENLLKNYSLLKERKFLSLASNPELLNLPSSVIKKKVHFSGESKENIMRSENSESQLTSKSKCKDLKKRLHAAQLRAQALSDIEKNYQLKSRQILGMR
The settings on record: at 0.1 µM.

Assay [15] addresses T6, Serine/threonine-protein kinase Nek2 (Homo sapiens). The settings on record: at 1 µM.
Assay [16] has as its target Serine/threonine-protein kinase Nek6 (Homo sapiens) (UniProt Q9HC98). The following applies: at 0.1 µM.
Assay [17] has the same target. The following applies: at 1 µM.
Assay [18] has as its target Serine/threonine-protein kinase Nek7 (Homo sapiens) (UniProt Q8TDX7). The settings on record: at 0.1 µM.
Assay [19] has the same target. The settings on record: at 1 µM.
The target in assay [20] is T7, Serine/threonine-protein kinase Nek9 (Homo sapiens) (UniProt Q8TD19).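 Further: reported value is the mean percent inhibition of NEK9.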
T7 sequence (whole entry): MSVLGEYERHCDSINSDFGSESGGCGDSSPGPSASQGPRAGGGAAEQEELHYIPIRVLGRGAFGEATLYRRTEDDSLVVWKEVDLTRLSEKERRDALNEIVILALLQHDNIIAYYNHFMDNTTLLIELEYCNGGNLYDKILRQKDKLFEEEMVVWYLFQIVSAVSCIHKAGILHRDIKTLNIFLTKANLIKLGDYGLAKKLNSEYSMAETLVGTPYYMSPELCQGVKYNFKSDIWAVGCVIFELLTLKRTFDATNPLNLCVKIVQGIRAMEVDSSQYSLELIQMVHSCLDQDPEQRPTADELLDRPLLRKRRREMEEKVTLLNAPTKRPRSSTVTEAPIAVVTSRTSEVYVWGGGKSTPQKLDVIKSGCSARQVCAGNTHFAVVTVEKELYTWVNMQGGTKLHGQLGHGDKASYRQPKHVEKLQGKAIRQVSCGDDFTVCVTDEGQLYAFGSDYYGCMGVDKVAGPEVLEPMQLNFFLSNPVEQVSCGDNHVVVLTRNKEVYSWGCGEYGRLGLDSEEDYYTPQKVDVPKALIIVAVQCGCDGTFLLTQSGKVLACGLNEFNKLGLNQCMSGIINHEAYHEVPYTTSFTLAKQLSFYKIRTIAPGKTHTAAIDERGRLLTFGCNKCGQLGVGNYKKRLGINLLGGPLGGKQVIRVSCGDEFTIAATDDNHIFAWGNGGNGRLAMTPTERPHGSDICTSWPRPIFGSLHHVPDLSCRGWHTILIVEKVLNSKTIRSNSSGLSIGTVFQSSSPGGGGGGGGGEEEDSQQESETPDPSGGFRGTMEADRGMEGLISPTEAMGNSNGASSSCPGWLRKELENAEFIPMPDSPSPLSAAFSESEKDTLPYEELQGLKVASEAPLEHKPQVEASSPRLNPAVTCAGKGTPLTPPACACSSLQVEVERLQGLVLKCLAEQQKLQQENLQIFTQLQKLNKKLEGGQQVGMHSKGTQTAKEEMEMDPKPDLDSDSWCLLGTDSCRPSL
The settings on record: at 0.1 µM.

Serine/threonine-protein kinase Nek7 (Homo sapiens), sequence (Q8TDX7 whole entry, looked up): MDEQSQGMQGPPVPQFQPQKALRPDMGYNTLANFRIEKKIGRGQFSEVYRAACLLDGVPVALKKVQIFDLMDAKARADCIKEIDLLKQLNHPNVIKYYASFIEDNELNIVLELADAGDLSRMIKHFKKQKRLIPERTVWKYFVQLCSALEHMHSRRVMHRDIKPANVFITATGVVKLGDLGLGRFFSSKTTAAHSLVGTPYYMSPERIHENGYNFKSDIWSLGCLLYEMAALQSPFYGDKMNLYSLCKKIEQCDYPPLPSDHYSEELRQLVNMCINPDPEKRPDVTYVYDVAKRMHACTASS
Serine/threonine-protein kinase Nek6 (Homo sapiens), sequence (Q9HC98 whole entry): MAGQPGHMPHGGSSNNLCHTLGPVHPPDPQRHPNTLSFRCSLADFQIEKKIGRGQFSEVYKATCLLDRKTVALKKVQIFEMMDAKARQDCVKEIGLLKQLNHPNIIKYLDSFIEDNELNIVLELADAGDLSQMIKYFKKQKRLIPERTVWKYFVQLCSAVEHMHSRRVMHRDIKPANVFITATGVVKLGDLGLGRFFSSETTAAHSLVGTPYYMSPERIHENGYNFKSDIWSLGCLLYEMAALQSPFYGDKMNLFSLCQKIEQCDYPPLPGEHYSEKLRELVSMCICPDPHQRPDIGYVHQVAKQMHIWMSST
Sphingosine kinase 1 (Homo sapiens), sequence (Q9NYA1 whole entry): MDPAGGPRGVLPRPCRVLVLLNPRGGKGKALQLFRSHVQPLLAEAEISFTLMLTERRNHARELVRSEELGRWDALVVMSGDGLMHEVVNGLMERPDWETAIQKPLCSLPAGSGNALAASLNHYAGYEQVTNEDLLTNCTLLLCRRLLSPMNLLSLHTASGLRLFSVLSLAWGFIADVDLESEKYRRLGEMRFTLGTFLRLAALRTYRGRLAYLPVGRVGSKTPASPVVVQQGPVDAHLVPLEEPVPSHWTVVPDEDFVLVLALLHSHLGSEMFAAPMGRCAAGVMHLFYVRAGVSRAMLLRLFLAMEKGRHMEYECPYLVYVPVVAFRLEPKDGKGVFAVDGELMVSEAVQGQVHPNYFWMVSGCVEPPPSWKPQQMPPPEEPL

The term inhibition denotes the drop in the measured response relative to a control, in per cent. `NS(=O)(=O)c1ccc(N/C=C2\C(=O)Nc3ccc4ncsc4c32)cc1`: the inhibition was 0.02% in assay [1]; -1.02% in [2]; -0.93% in assay [3]; 7.56% in [4]; 28% in assay [5]; 2.29% in [6]. Further, the inhibition stood at 14.3% in assay [7]; 8.87% in [8]; 13.1% in [9]; 13.3% in [10]; 41.9% in [11]; 2.04% in assay [12]. Moreover, the inhibition in assay [13] was found to be 3.28%; in assay [14], 6.71%; in assay [15] it was 8.52%; in [16] it was 1.42%; in assay [17], 4.37%; in assay [18] it was 1.21%. The inhibition amounted to 7.53% in assay [19] and 5.84% in [20].
